We go through 55 compounds from PubChem BioAssay AID2540 (Sanford-Burnham Center for Chemical Genomics, 2010).

By inhibition is commonly meant the change of the read-out against control, counted positive when it falls.

Each structure is given as a SMILES string. Hit rate of the full screen: of about 330,000 compounds, about 4,100 (1.2%) were called active. This excerpt belongs to a sample that is enriched for actives. Values without a mark were called inactive. Cut-off read from the data, not from the text of the source: active = inhibition above about 50%; inactive = the rest.

The assay deals with Sentrin-specific protease 8 (Homo sapiens) (UniProt Q96LD8). Kind of assay: blockers of human SENP8 peptidase activity – biochemical, luminescence, primary screen (AID 2540). The settings on record: purified SENP8, Z-RLRGG-aminoluciferin cleavage, at 10 µM, stronger effect = higher value.
Sentrin-specific protease 8 (Homo sapiens), sequence (Q96LD8 whole entry, looked up): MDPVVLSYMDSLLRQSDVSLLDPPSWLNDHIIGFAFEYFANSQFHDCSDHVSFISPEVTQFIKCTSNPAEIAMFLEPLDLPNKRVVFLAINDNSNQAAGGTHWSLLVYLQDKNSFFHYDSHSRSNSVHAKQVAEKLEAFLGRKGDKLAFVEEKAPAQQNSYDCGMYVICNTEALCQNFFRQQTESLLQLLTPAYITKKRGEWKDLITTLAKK
As to `COc1ccccc1N=C(C)C1=C(O)COC1=O`, the inhibition was -4.5%.

For `O=C(Nc1ccccc1C(=O)N1CCOCC1)c1ccc(CSc2ccccc2)cc1`, the inhibition is -3.32%.

`Cc1cccc(NC(=O)Cc2ccc(Br)cc2)n1`: the inhibition is -12.8%.

`CC(=O)Oc1ccc(-c2nc3c(C)cccc3c(=O)o2)cc1`: the inhibition was -1.45%.

On to `CC(=O)N(C1=C(Cl)C(=O)c2ccccc2C1=O)c1ccc(C(=O)O)cc1`, for which the inhibition is 61.8% (active).

With `Cc1ccc(C(=O)N/C(=C/c2cccnc2)C(=O)O)cc1`, the inhibition was -10.8%.

For the compound `CN(C)c1ccc(/C=C/C(=O)c2ccc(O)cc2)cc1[N+](=O)[O-]`, the inhibition is -28.3%.

For the compound `CCc1cc(CNC(=O)CC2C(=O)NCCN2CC2CCCCC2)on1` (stereo not given), the inhibition is -2.78%.

On to `COc1ccc(CCNC(=O)C2CCCN2C(=O)Nc2ccccc2)cc1OC` (stereo not given), for which the inhibition is -4.97%.

For the compound `Cc1ccc(-n2nc3ccc(NC(=O)/C=C/c4ccco4)cc3n2)cc1C`, the inhibition was 15.4%.

Take `COc1cccc2sc(Nc3nc(C)c(C(C)=O)s3)nc12`: the inhibition was 66.7% (active).

For the compound `COc1cc(SC)ccc1C(=O)Nc1cc(C)ccn1`, the inhibition was 39%.

Take `COc1ccc(Br)cc1CN(C)CC(=O)Nc1cc([N+](=O)[O-])ccc1OC`: the inhibition is -6.64%.

Consider `COc1cc(SC)ccc1C(=O)Nc1nc(C)cs1`, for which the inhibition was 97.6% (active).

For the compound `c1ccc(-c2cc(-c3ccccc3)[nH]n2)cc1`, the inhibition is 58.4% (active).

Consider `CN(C(=O)Nc1ccc(Cl)cc1)n1cnc2ccccc2c1=O`, for which the inhibition is -6.28%.

Turning to `COc1ccc(-c2nc(-c3ccccc3)no2)c(OC)c1`, the inhibition is 98% (active).

Turning to `CC(NC(=O)Nc1ccccc1)C(c1cccs1)N1CCN(c2ccccc2)CC1` (stereo not given), the inhibition is -7.79%.

For `Cc1cnc(NC(=O)C2CCCC2)s1`, the inhibition was -0.598%.

For the compound `Cn1cccc1C(=O)OCC(=O)NCCc1ccccc1`, the inhibition is -2.12%.

`CC(C)(CSc1nncn1/N=C/c1ccco1)NS(=O)(=O)c1ccc(Cl)cc1`: the inhibition is -9.04%.

Consider `Oc1c(Cl)cc(Cl)c(Cl)c1Cc1c(O)c(Cl)cc(Cl)c1Cl`, for which the inhibition is 28.5%.

For `O=C(Nc1nc2ccc([N+](=O)[O-])cc2s1)c1ccncc1`, the inhibition is 87.5% (active).

With `CCCOc1ccc(C2=CSC3=NCCN23)cc1Cl`, the inhibition is -25.9%.

As to `CCN(C(=O)COC(=O)CCC(=O)c1cccs1)C1CCCCC1`, the inhibition is -2.61%.

As for `O=C(Nc1ccccc1C(F)(F)F)N1CCCC1c1cccnc1` (stereo not given), the inhibition was 1.35%.

With `CC(C)[C@H](NC(=O)N1c2ccccc2NC(=O)[C@@H]1C(C)C)C(=O)N[C@H](C(=O)O)c1ccccc1`, the inhibition was -11.1%.

For `COc1ccc(C(=O)Nc2cc(C)ccc2NC(=O)COc2ccccc2)cc1`, the inhibition is -2.67%.

Turning to `COc1ccc(NC(=O)Nc2cccc3cccnc23)cc1`, the inhibition was 81% (active).

As to `Cc1cccc(C)c1NC(=O)CNC(=O)c1ccc2c(c1)OCCO2`, the inhibition is -10.7%.

With `Cc1cccc(C2=N/C(=C/c3cccs3)C(=O)O2)c1`, the inhibition is -4.38%.

`Cc1c(-c2ccccc2)n[nH]c1C(=O)N=Nc1c(O)[nH]c2ccccc12`: the inhibition is 21.6%.

Turning to `CSc1nnc2ccc(-c3ccc(C)cc3)nn12`, the inhibition was -14.2%.

As to `CS(=O)(=O)n1nc(-c2ccco2)nc1N`, the inhibition is 0.284%.

Consider `CC(=O)Nc1ccc(S(=O)(=O)N2CCn3cccc3C2C)cc1` (stereo not given), for which the inhibition was -4.04%.

Consider `CCCc1cc(C(=O)Nc2ccc(C(=O)OC)cc2)cs1`, for which the inhibition was -3.33%.

Consider `C=CCSc1nnc(Cn2c(=O)sc3ccccc32)n1C`, for which the inhibition is -1.6%.

Take `CC(C)NC(=O)/C(C#N)=C\c1ccc(N(C)C)c(Br)c1`: the inhibition was -4.03%.

Turning to `O=C(Nc1cccnc1Cl)c1cc(-c2ccccc2O)on1`, the inhibition is -7.17%.

With `CC(C)(C)c1cc(NC(=O)NN2CCOCC2)nn1-c1c(Cl)cc(Cl)cc1Cl`, the inhibition is 1.46%.

As for `O=C(c1ccc(CSc2ccccc2)cc1)N1CCCCCC1`, the inhibition is 64.4% (active).

For the compound `O=C(Nc1nnc(C2CC2)s1)c1ccccn1`, the inhibition is 20.9%.

As for `O=C(O)c1cccc(N=NN2CCCCCC2)c1`, the inhibition was 88.8% (active).

Regarding `COc1ccc(N(Cc2ccc(N(C)C)cc2)C(=O)c2ccc(S(C)(=O)=O)cc2)cc1`, the inhibition was 7.56%.

Turning to `CCOc1ccc(N/C=C/C(=O)c2ccccc2)cc1`, the inhibition is 93.7% (active).

In the case of `Cc1ccc(NC(=O)c2sccc2C)cc1[N+](=O)[O-]`, the inhibition is 3.23%.

With `COc1ccc(N2C(=O)CCC(C(=O)Nc3ccccn3)C2c2ccc(OC)c(OC)c2)cc1` (stereo not given), the inhibition was -4.67%.

`O=C(O)C(F)(F)C(NCc1ccccc1)c1ccccc1` (stereo not given): the inhibition is -6.64%.

Consider `O=C1CCC(C(=O)N2CCN(c3ccccc3Cl)CC2)CN1CC1CCCCC1` (stereo not given), for which the inhibition is -2.96%.

With `O=C(Nc1ccc(NC(=O)c2ccc3c(c2)OCO3)cc1)c1cccc(Cl)c1`, the inhibition was -4.6%.

As to `O=C(/C=C/c1ccc2c(c1)OCO2)NCc1ccc(F)cc1`, the inhibition was -4.04%.

Take `COc1cc(/C=N/N=C(\N)c2nonc2N)cc(OC)c1OC`: the inhibition is -1.1%.

On to `Cc1ccccc1N/N=C/c1ccc(N2CCOCC2)cc1`, for which the inhibition was -7.47%.

As to `Cc1ccccc1Nc1nc(-c2cccnc2)cs1`, the inhibition is 44%.

On to `N#C/C=C1\Sc2ccccc2C(=O)N1CC(=O)N1CCN(S(=O)(=O)c2ccccc2)CC1`, for which the inhibition is -2.48%.
